A selection: hits, their analogues and other compounds. The true share with any hit is near 2.9%.
ADAM17 inh – ADAM17 inhibition, QFRET primary screen | recombinant ADAM17, EDANS/DABCYL FRET peptide cleavage | hit rate 0.83% among 370,000 | P78536 | inhibition, % at 6.95 µM;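 active means inhibition above the mean of compounds lying between control limits plus 3 SD, set per campaign, cut at about 8.5% in these data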;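 further: 0% = DMSO-only wells as the low control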
Target sequence (P78536 215-824 limits assumed): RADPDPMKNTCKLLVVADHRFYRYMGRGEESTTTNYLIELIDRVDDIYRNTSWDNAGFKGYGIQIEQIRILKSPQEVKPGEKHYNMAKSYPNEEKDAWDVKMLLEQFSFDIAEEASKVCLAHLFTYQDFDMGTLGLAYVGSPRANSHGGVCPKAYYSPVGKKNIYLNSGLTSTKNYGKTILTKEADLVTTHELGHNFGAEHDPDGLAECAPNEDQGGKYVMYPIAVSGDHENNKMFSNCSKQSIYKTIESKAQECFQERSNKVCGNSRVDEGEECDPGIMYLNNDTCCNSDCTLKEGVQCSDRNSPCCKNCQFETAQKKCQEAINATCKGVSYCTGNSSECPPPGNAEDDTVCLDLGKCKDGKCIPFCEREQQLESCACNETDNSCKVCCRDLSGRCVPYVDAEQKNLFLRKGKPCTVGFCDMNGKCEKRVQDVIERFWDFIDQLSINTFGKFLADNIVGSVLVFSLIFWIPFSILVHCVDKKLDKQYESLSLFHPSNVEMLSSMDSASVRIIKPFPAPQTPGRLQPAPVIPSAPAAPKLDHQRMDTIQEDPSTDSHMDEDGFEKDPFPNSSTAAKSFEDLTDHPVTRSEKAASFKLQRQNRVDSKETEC
PLC-beta3 inh – blocks human PLC-beta3 enzyme activity | Purified PLC-beta3, fluorogenic substrate, fluorescence | inhibition, % at 12.2 µM | AID 720704 | hit rate 0.18% among 370,000; in the data active means inhibition above about 11%;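 further: 0% = median of compound wells on plate and 100% = full blocker control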
PLC-gamma1 inh – inhibitors of human phospholipase C gamma1 | P19174 | purified PLC-gamma1, fluorogenic substrate, fluorescence | inhibition, % at 12.2 µM | hit rate 0.84% among 370,000 | AID 720700; in the data active means inhibition above about 9.5%
KLK7 zymogen act – proKLK7 (human) activation, primary screen; P49862; purified proKLK7, EDANS-DABCYL substrate fluorescence; 100% is mature enzyme control, 0% vehicle; activation, % at 7 µM; hit rate 0.9% among 370,000;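 active means activation above the mean of all tested compounds plus 3 SD, computed per campaign excluding outliers beyond control limits, cut at about 13% in these data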
ADAM10 inh – ADAM10 inhibition, QFRET primary screen; O14672; recombinant ADAM10, EDANS/DABCYL FRET peptide cleavage, 3 h; inhibition, % at 7 µM; hit rate 0.62% among 370,000; AID 720582;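 active means inhibition above a per-campaign cutoff equal to the mean of compounds falling between control-based bounds plus 3 SD, cut at about 20% in these data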;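 further: 0% = DMSO wells while the 100% control is not disclosed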
ADAM10 confirm – human ADAM10 inhibition, confirmation; shares compounds with ADAM10 inh; ADAM10 QFRET peptide cleavage, EDANS fluorescence; hit rate 1% among 2,100; inhibition, % at 6.95 µM; AID 743208;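 active means inhibition above about 20% chosen separately for each screening run, limit read from the data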;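 further: 0% = DMSO wells and 100% = marimastat wells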
ADAM17 ctr – inhibits human ADAM17 in ADAM10 exosite counter-screen; shares compounds with ADAM10 inh; ADAM17 QFRET peptide cleavage, EDANS fluorescence; inhibition, % at 6.95 µM; hit rate 0.5% among 2,100; AID 743214;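 active means mean triplicate inhibition above the solvent-only control wells' mean plus 3 SD, cut at about 12% in these data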;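 further: 0% = DMSO wells and 100% = marimastat wells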
An asterisk follows results filed as active; x = no result given.

SMILES	ADAM17 inh	PLC-beta3 inh	PLC-gamma1 inh	KLK7 zymogen act	ADAM10 inh	ADAM10 confirm	ADAM17 ctr
COc1cc(C(=O)NCC(=O)NCCN2C(=O)S/C(=C\c3ccccc3Cl)C2=O)cc(OC)c1OC	6.0	0.1	3.6	0.2	20.5*	-0.4	-0.3
O=C(C(=O)N1CCC(CNS(=O)(=O)c2ccc(C(F)(F)F)cc2)CC1)c1cc2ccccc2o1	3.1	-2.0	-0.8	0.0	6.5	x	x
CCOC(=O)CC[C@H]1CC[C@]2(CCCN(S(=O)(=O)C3CCCCC3)C2)O1	0.6	-0.1	2.7	-0.1	1.7	x	x
COc1ccc(-c2nc(-c3ccccc3)c(-c3cc([N+](=O)[O-])ccc3C)[nH]2)cc1O	8.4	2.5	0.3	0.1	30.7*	7.6	2.1
CCN(C(=O)COC(=O)c1ccc(S(=O)(=O)N2CCCc3ccccc32)cc1)C1CCS(=O)(=O)C1 (stereo not given)	-3.0	2.3	1.7	0.1	1.4	x	x
CC(C)(C)c1ccc(C(=O)Nc2ccc(Cl)cc2)cc1	-3.4	0.9	1.0	-0.1	-4.8	x	x
CCc1ccc(NC(=O)c2ccc(F)c(S(=O)(=O)N(CC)c3ccccc3)c2)cc1	3.2	1.9	3.0	-0.1	20.2*	2.6	0.0
CCc1c(-c2ccccc2)ncn1Cc1cccc(-c2ccccc2)c1	16.6*	8.0	7.3	0.9	24.9*	6.7	2.5
Cc1cccc(C)c1NC(=O)C(c1ccc(-c2ccccc2)cc1)n1c(=O)c(-c2cc3ccccc3[nH]2)nc2ccccc21 (stereo not given)	-62.6	-307.7	-265.3	-17.3	-230.9	x	x
O=C(CCC(=O)N1CCN(S(=O)(=O)c2ccc(Cl)cc2)CC1)Nc1ccc2ccccc2c1	6.2	-0.6	4.0	-0.1	22.3*	4.5	1.6
CN(c1ccc(NC(=O)CCc2c[nH]c3ccccc23)cc1)c1ccccn1	2.8	-11.7	-7.8	0.3	2.8	x	x
O/N=C(/c1ccc(F)cc1)C1CC1c1c(F)cccc1Cl (stereo not given)	3.9	-1.0	1.5	-0.1	26.5*	2.6	1.1
COC(=O)c1ccc(CNCC(O)COc2ccc(-c3ccccc3)cc2)cc1 (stereo not given)	3.3	-5.1	1.0	-0.1	-0.8	x	x
CC(C)C(=O)NC(c1ccccc1)c1cc([N+](=O)[O-])c2cccnc2c1O (stereo not given)	7.7	6.0	5.0	-0.5	20.1*	9.9	4.3
COc1ccccc1NC(=O)COc1ccc(-c2nn(C)c(=O)c3ccccc23)cc1	-4.4	-11.7	-1.5	-0.5	6.6	x	x
S=C(Nc1ccc(Cl)cc1)NC1CCCCC1	-9.0	-11.7	-2.6	-1.2	-19.4	x	x
Oc1ccc(-c2nccc(-c3ccc(Br)cc3)n2)cc1	6.1	-9.0	0.6	0.1	20.4*	5.5	1.7
C[C@@H]1CC=C[C@H]2[C@H]1C(=O)N(Cc1ccccc1)[C@H]2c1ccc(-c2ccc(F)cc2)cc1F	-4.7	-3.8	-0.2	0.5	-8.5	x	x
CCc1cccc(C)c1NC(=O)COC(=O)CNS(=O)(=O)/C=C/c1ccccc1	2.8	3.5	1.1	0.4	4.1	x	x
Cc1csc(NC(=O)c2cccc(Cn3nc(C)c(Br)c3C)c2)n1	2.5	-5.6	-3.9	-2.2	20.0*	3.9	0.9
Cc1ccc(C(C)C)c(OCC(O)CN2CCOCC2)c1 (stereo not given)	0.3	3.6	1.8	-0.3	4.0	x	x
CCCCNC(=O)C[C@H]1C[C@@]2(C(=O)OC)C(=C[C@H](C3CCCC3)O[C@@H]2C)N(Cc2cccc3ccccc23)C1=O	6.5	4.7	6.3	0.6	24.2*	6.5	2.3
c1ccc2c(c1)CSc1ccccc1N2	7.7	3.6	5.3	0.1	20.6*	1.7	0.5
CCOC(=O)CN1C(=O)N(c2ccc(OC)cc2)[C@H]2CC3c4ccccc4C[C@]3(C)[C@@H](C(=O)N(C)C3CCCCC3)C[C@H]21 (stereo not given in full)	-0.4	-0.6	1.9	0.5	-2.9	x	x
CC(Nc1ccc(Cl)cc1)c1cc(Cl)ccc1O (stereo not given)	7.6	3.2	7.2	0.4	23.5*	3.3	0.9
CC12C(=O)N(c3ccccc3C(=O)O)C(=O)C1C1C=CC2C1 (stereo not given)	-3.5	0.5	2.2	0.2	0.3	x	x
C[C@H](CCC(=O)OCc1cn(CC(=O)c2ccc(O)cc2)nn1)C1CC[C@H]2[C@@H]3CC[C@@H]4C[C@H](O)CC[C@]4(C)[C@H]3C[C@H](O)[C@]12C (stereo not given in full)	6.6	4.4	2.3	0.7	30.1*	7.8	1.3
C[C@H](CO)N1C[C@H](C)[C@H](CN(C)S(=O)(=O)c2ccc(Cl)cc2)OCc2ccccc2-c2c(n(C)c3ccccc23)C1=O	11.8*	5.1	1.9	-0.4	35.6*	12.9	3.8
